Screening results from PubChem.
A selection: hits, their analogues and other compounds. The true share with any hit is near 3.5%.
ATG4B inhibitor – blocks human ATG4B protease cleavage of LC3 substrate; 340,000 compounds, 0.51% hits; Q9Y4P1; inhibition, % at 8.33 µM; ATG4B cleavage of LC3-PLA2, NBD-HPC fluorescence, 1 h; in the data active = inhibition above about 40%
Target sequence (Q9Y4P1 whole entry, looked up): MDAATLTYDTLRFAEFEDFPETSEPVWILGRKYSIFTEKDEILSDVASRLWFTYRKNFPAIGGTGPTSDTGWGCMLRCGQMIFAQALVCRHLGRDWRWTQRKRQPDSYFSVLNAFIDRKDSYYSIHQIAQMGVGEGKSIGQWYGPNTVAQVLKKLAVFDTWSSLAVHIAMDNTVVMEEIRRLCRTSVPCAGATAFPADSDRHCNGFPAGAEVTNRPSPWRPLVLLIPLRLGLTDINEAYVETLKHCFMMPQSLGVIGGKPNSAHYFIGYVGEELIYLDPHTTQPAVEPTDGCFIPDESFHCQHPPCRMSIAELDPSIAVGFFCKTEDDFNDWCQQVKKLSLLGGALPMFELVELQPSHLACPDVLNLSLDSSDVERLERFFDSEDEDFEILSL
CHRM1 agonist – agonists of human M1 muscarinic receptor; activation, % at 3 µM; 360,000 compounds, 0.33% hits; CHO-K1 hM1, Fluo-8 calcium fluorescence, agonist mode; 0% DMSO, 100% acetylcholine EC100; AID 588814;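 active = activation above the run's mean compound activation plus 3 SD, cut at about 16% in these data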;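 note: peak over basal fluorescence ratio within a 140 s kinetic read after compound addition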
CHRM1 PAM – potentiates human M1 receptor response to acetylcholine; CHO-K1 hM1, Fluo-8 calcium fluorescence, ACh EC20; 0% = ACh EC20, 100% = maximal ACh; activation, % at 3 µM; 360,000 compounds, 0.088% hits; in the data active = activation above about 19%, passing the limit was not always enough
M1 antag – human CHRM1 antagonism; inhibition, % at 3 µM; 360,000 compounds, 1.3% hits; CHO-K1 hM1, Fluo-8 calcium fluorescence, ACh EC80 antagonist; AID 588852; P11229;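 active = percent inhibition above its own plate's cutoff, namely the mean of that plate's compound wells plus 3 SD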;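 note: peak over basal fluorescence ratio during 140 s after agonist addition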
Myeloid diff MLP – compounds promoting myeloid differentiation. ER-HoxA9 myeloid progenitors, lysozyme-GFP differentiation, flow cytometry. calls only at 10 µM. 360,000 compounds, 1% hits. AID 624256;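 active = normalized GFP-positive differentiation at or above the plate's own cutoff, the solvent-only control mean plus 3 SD; inconclusive = no clear call, values can overlap the other calls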;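 note: cells exposed to compound for four days before flow analysis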
SKN-1 inh – blocks SKN-1 activity in C. elegans | C. elegans VP596 Pgst-4::GFP/RFP ratio, acrylamide-induced, 24 h | inhibition, % at 21.8 µM | 360,000 compounds, 0.49% hits | AID 624304;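 active = interference check ratio from 0.5 to 1.5 plus GFP to RFP signal ratio inhibition reaching or exceeding a fixed threshold, cut at about 30% in these data, passing the limit was not always enough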
A number is an active result; 0 = inactive; ? = inconclusive; - = not tested or not shown; + = active, no number.

SMILES	ATG4B inhibitor	CHRM1 agonist	CHRM1 PAM	M1 antag	Myeloid diff MLP	SKN-1 inh
COc1ccccc1-n1c(=O)c(C#N)c(-c2ccc([N+](=O)[O-])cc2)c2cc(C(=O)c3ccccc3O)cnc21	0	0	0	0	0	0
Cc1ccc(C)c(S(=O)(=O)NCc2ccc(C(=O)N3CCC(Cc4ccccc4)CC3)cc2)c1	0	0	0	0	+	0
CC(=O)c1cccc(NC(=O)c2ccc(S(=O)(=O)N3CCCC3)cc2)c1	0	0	0	25	0	0
COc1ccccc1C(=O)Nc1ccnn1C1CCN(C/C=C/c2ccc(F)cc2)CC1	0	0	0	0	+	0
CCCN1CCN(CCCNC(=O)c2ccc3c(c2)NC(=O)c2ccccc2S3)CC1	0	0	0	42	?	0
CSc1ccc(OC2(C)CCN(Cc3ccccc3)C2)cc1 (stereo not drawn)	-	0	0	27.6	0	0
COC(=O)c1ccc(N(CC(=O)NC2CCCC2)C(=O)c2ccc(C)s2)cc1	0	0	0	0	?	0
CC1(C)C(C=C(Cl)Cl)C1C(=O)N1CCN(Cc2ccccc2)CC1 (stereo not drawn)	0	0	0	42	0	0
Cc1ccc(-n2c(C)nn(Cc3ccc([N+](=O)[O-])cc3)c2=O)cc1	0	0	0	0	0	0
CC1CCc2nc3ccccc3c(C(=O)OCC(=O)NC3CCS(=O)(=O)C3)c2C1 (stereo not drawn)	0	0	0	0	0	0
Cc1cc(=O)oc2cc(Oc3ccc(C(N)=O)cc3[N+](=O)[O-])ccc12	0	0	0	0	0	0
CSc1ccc(CN2CCC(C)(Oc3cccc(Cl)c3)C2)cc1 (stereo not drawn)	-	0	0	0	0	0
COc1ccc(NC(=S)N(CCCN2CCCCC2)Cc2cccs2)cc1	0	0	0	59	0	0
O=C(Nc1cc(S(=O)(=O)N2CCOCC2)ccc1Cl)c1cc([N+](=O)[O-])ccc1Cl	0	0	0	0	0	0
C=C[C@@H]1c2cc(C)ccc2N(S(=O)(=O)c2ccc(C)cc2)[C@H](c2ccc(OC(C)=O)cc2)C1(C#N)C#N	0	0	0	0	+	0
Cc1ccc(-n2nnnc2SCC(=O)Nc2ccc(N3CCN(C)CC3)cc2)c(C)c1	0	0	0	0	0	0
COC(=O)Cc1ccc(OC2(C)CCN(Cc3ccccc3)C2)cc1 (stereo not drawn)	-	0	0	52.7	0	0
Cc1cccc(C)c1-n1c(C)nn(CCOc2ccccc2)c1=O	0	0	0	0	+	0
CCOc1ccccc1OCCN1CCCC1	0	0	0	0	0	0
CCN(CC)S(=O)(=O)c1ccc(C)c(NC(=O)CNc2cccc(S(=O)(=O)N3CCCC3)c2)c1	0	0	0	0	0	0
Cc1ccc(NC(=O)CNC(=O)c2ccc(Oc3ccccc3)cc2)nc1	0	0	0	0	0	0
COc1cccc(C(=O)NN2c3ccccc3CCc3ccccc32)c1	0	0	0	0	+	0
Cc1ccc(C)c(NC(=O)c2cc3ccccc3o2)c1	0	0	0	0	0	40.5
COc1cc(NC(=S)N2CCN(C(c3ccccc3)c3ccccc3)CC2)cc(OC)c1	0	0	0	29.8	+	0
CC(=O)N1CCCC(C)(C(=O)Nc2ccc3nc(C)ccc3c2)C1 (stereo not drawn)	-	0	0	0	0	0
SMILES	ATG4B inhibitor	CHRM1 agonist	CHRM1 PAM	M1 antag	Myeloid diff MLP	SKN-1 inh
Cc1cc(NC(=O)CSc2nncn2N)no1	0	0	0	0	0	0
COc1cccc(NC(=S)N2CCN(C/C=C/c3ccccc3)CC2)c1	0	0	0	0	0	0
CCC(C(=O)NC1CCCCC1)n1c(SCc2cccc(F)c2)nc2ccncc21 (stereo not drawn)	0	0	0	45.4	0	0
CCCCn1c(N)c(N(CC)C(=O)c2cc(CC)c(C)s2)c(=O)[nH]c1=O	0	0	0	0	0	0
Brc1ccc(C=Nc2ccc(Nc3ccccc3)cc2)s1	0	0	0	0	+	0
COc1cc(NC(=S)Nc2ccc(Br)cc2Cl)c(OC)cc1Cl	0	0	0	0	0	0
O=C(COC(=O)c1c2c(nc3ccccc13)CCCC2)Nc1ccc2c(c1)OCO2	0	0	0	32	0	0
O=C(NCC1CC1(Cl)Cl)Nc1ccc(Cl)c(Cl)c1 (stereo not drawn)	0	0	0	0	0	56.2
CCCc1ccc2oc(C(=O)N3CCC(COC)C3)c(C)c2c1 (stereo not drawn)	0	0	0	0	0	0
CC(=O)c1cccc(OCc2cc(C(=O)N3C[C@H]4CC[C@H]3C4)no2)c1	0	0	0	0	+	0
CCOC(=O)C1CCN(C(=O)c2cccnc2Oc2ccccc2)CC1	0	0	0	0	0	0
Cc1cccc(C(=O)Oc2ccc3ccc(O)cc3c2)c1	0	0	0	0	0	0
Cc1ccccc1NS(=O)(=O)c1ccc(C(=O)NN2CCCCC2)cc1	0	0	0	0	0	0
CC(Oc1ccc(Br)cc1)C(=O)O/N=C(\N)c1ccncc1 (stereo not drawn)	0	0	0	0	0	54
O=[N+]([O-])c1ccc(N/N=C2\CC3CC=CC23)c([N+](=O)[O-])c1 (stereo not drawn)	0	0	0	0	0	0
COc1ccc(/C=C2\CCc3c2nc2ccccc2c3C(=O)O)cc1OC	0	0	0	0	0	0
COc1cccc(Nc2ncnc3sccc23)c1	0	0	0	0	+	0
COc1ccccc1NC(=O)Cn1nnc(-c2ccccc2NC(=O)c2ccco2)n1	0	0	0	0	0	0
NS(=O)(=O)c1ccc(CCNC(=O)c2ccc3c(c2)N(Cc2ccccc2)CCS3)cc1	0	0	0	37	0	0
CC1CCCCN1C/C=C/c1ccccc1[N+](=O)[O-] (stereo not drawn)	0	0	0	86.1	0	0
C[C@@H]1CN([C@@H](C)CO)C(=O)c2cc(NC(=O)c3ccccc3)ccc2O[C@@H](C)CCCCO[C@@H]1CN(C)Cc1ccc(C(F)(F)F)cc1	-	0	0	0	0	0
CCOC(=O)[C@H]1[C@H]2COc3ccccc3[C@@H]2N2C(=O)c3ccccc3NC(=O)[C@@]12C	0	0	0	0	0	0
COc1ccc(CN2CCN(Cc3nc4ccccc4s3)CC2CCO)c(C)c1C (stereo not drawn)	0	0	0	0	0	0
CCOC(=O)c1c(C)[nH]c(C(=O)/C(C#N)=C/c2ccc(OC)c(OC)c2)c1C	0	0	0	0	+	0
CCCOC(=O)c1c(NC(=O)CCCn2nc([N+](=O)[O-])cc2C)sc(C(=O)OC)c1C	0	0	0	0	0	0
CC1(C)CC(N2CCCC2)=CC(=[N+]2CCCCCC2)C1	0	0	0	0	0	0
CCOc1ccc(-c2nc(CSCC(=O)N3CCN(c4cccc(OC)c4)CC3)c(C)o2)cc1	0	0	0	35	0	0
CCCCn1c(SCC(=O)NC2CC(C)(C)NC(C)(C)C2)nc2cc(S(N)(=O)=O)ccc21	0	0	0	0	0	0
O=C1c2ccccc2-c2onc3ccc(N4CCCC4)c1c23	0	0	0	0	+	0
Cc1ccc(-c2nc(CN(Cc3c(C)nn(C)c3C)C(C)C)c(C)o2)o1	0	0	0	0	0	0
